For three compounds, outcome and AC50 results are on record in PubChem BioAssay (EPA / NIEHS).

What all share (settings): mRNA level, 48 h; actives raise or lower the signal
Read-out in assay [1]: Heat shock 70 kDa protein 1 (HSPA1A), gene 3303
Description: LTEA_HepaRG_HSPA1A: Life Technologies and Expression Analysis (LTEA) Assay for Heat shock 70 kDa protein 1 (HSPA1A) using HepaRG (AID 2283502). In short, it runs like this: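 HSPA1A induction in human HepaRG liver cells is measured after 48 h of chemical treatment (100 uM maximum, 0.5% DMSO vehicle). Expression comes from qRT-PCR normalized to endogenous controls.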

Read-out in assay [2]: Hypoxia-inducible factor 1-alpha (Homo sapiens) (UniProt Q16665)
Kind of assay: LTEA_HepaRG_HIF1A: Life Technologies and Expression Analysis (LTEA) Assay for Hypoxia-inducible factor 1 (HIF1A) Trancription factor using HepaRG (AID 2283503).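 Further: HIF1A transcript by TaqMan qRT-PCR normalized to ACTB GAPDH and POLR2A.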 The procedure, abridged: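 HepaRG, 48 h exposure, 8-pt half-log series from 100 uM, 0.5% DMSO vehicle, duplicates. Readout: HIF1A transcript by qRT-PCR (Fluidigm array), housekeeping-normalised. Bidirectional curve fit vs DMSO baseline.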

Read-out in assay [3]: 3-Hydroxy-3-Methylglutaryl-CoA Synthase 2 (HMGCS2), HMGCS2 (gene 3158)
Description: LTEA_HepaRG_HMGCS2: Life Technologies and Expression Analysis (LTEA) Assay for 3-Hydroxy-3-Methylglutaryl-CoA Synthase 2 (HMGCS2) using HepaRG (AID 2283504). The procedure, abridged: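 This steatosis marker was read as HMGCS2 mRNA change in HepaRG cells treated 48 h with up to 100 uM chemical. Normalisation used housekeeping genes; activity in either direction was fitted relative to 0.5% DMSO vehicle.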

Read-out in another assay: HGF (gene 3082)
Description: LTEA_HepaRG_HGF: Life Technologies and Expression Analysis (LTEA) Assay for Hepatocyte Growth Facto (HGF) using HepaRG (AID 2283505). In short, it runs like this: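 Using HepaRG monolayers kept in 0.5% DMSO, chemicals were tested in duplicate over eight half-log concentrations from 100 uM for 48 h. Endpoint: HGF mRNA change relative to DMSO, normalized to ACTB/GAPDH/POLR2A.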

Read-out in assay [4]: Insulin Like Growth Factor 1 (IGF1), IGF1 (gene 3479)
Description: LTEA_HepaRG_IGF1: Life Technologies and Expression Analysis (LTEA) Assay for Insulin Like Growth Factor 1 (IGF1) using HepaRG (AID 2283506). In short, it runs like this:
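Using human HepaRG liver cells, IGF1 transcript induction or suppression is measured 48 h after dosing across eight concentrations capped at 100 uM. Values derive from bidirectional concentration-response fitting with DMSO as baseline.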

Read-out in assay [5]: Intercellular Adhesion Molecule 1 (ICAM1), ICAM1 (gene 3383)
Description: LTEA_HepaRG_ICAM1: Life Technologies and Expression Analysis (LTEA) Assay for Intercellular Adhesion Molecule 1 (ICAM1) using HepaRG (AID 2283507). In short, it runs like this:
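Using the human liver line HepaRG, compounds are tested in duplicate over 48 h at concentrations up to 100 uM. Expression is determined by TaqMan qRT-PCR, normalized to endogenous controls, and analysed relative to 0.5% DMSO vehicle.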

Read-out in assay [6]: Insulin-like growth factor-binding protein 1 (IGFBP1), IGFBP1 (gene 3484)
Description: LTEA_HepaRG_IGFBP1: Life Technologies and Expression Analysis (LTEA) Assay for Insulin-like growth factor-binding protein 1 (IGFBP1) using HepaRG (AID 2283508). The procedure, abridged: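 HepaRG, 48 h, 8 conc. (max 100 uM, half-log), duplicates, 0.5% DMSO. Readout: TaqMan qRT-PCR, ACTB/GAPDH/POLR2A normalisation. Fit: bidirectional vs DMSO.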

Read-out in assay [7]: Interleukin 6 (IL6), IL6 (gene 3569)
Description: LTEA_HepaRG_IL6: Life Technologies and Expression Analysis (LTEA) Assay for Interleukin 6 (IL6) using HepaRG (AID 2283509). In short, it runs like this: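 HepaRG, ~100,000 cells/well, 48 h pre-culture; serum-free induction medium; cmpd 8-pt half-log from 100 uM, 0.5% DMSO, duplicate, 48 h. Lysis in RLT, TaqMan qRT-PCR; gain or loss vs DMSO.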

Read-out in assay [8]: Interleukin 6 Receptor (IL6R), IL6R (gene 3570)
Description: LTEA_HepaRG_IL6R: Life Technologies and Expression Analysis (LTEA) Assay for Interleukin 6 Receptor (IL6R) using HepaRG (AID 2283510). The procedure, abridged: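 Concentration-response in human liver HepaRG cells: eight concentrations from 100 uM downward by half-logs, 48 h exposure, 0.5% DMSO vehicle. IL6R mRNA change measured by qRT-PCR and fitted in both directions relative to vehicle.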

Read-out in assay [9]: Potassium channel subfamily K member 1 (KCNK1), KCNK1 (gene 3775)
Kind of assay: LTEA_HepaRG_KCNK1: Life Technologies and Expression Analysis (LTEA) Assay for Potassium channel subfamily K member 1 (KCNK1) using HepaRG (AID 2283511). In short, it runs like this: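 Gain or loss of KCNK1 mRNA is the read-out, quantified by qRT-PCR against three housekeeping genes after 48 h chemical treatment of human HepaRG liver cells. Concentrations ran from 100 uM downward in half-log steps, vehicle 0.5% DMSO.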

Read-out in assay [10]: Keratin 19 (KRT19), KRT19 (gene 3880)
Description: LTEA_HepaRG_KRT19: Life Technologies and Expression Analysis (LTEA) Assay for Keratin 19 (KRT19) using HepaRG (AID 2283512). The procedure, abridged:
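Readout is qRT-PCR of KRT19 mRNA, normalized to ACTB, GAPDH and POLR2A, from HepaRG cells treated 48 h with eight-point half-log dilutions topping at 100 uM. Activity in either direction is scored relative to 0.5% DMSO vehicle.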

Read-out in assay [11]: JUN Transcription Factor, JUN (gene 3725)
Description: LTEA_HepaRG_JUN: Life Technologies and Expression Analysis (LTEA) Assay for JUN Transcription Factor using HepaRG (AID 2283513). The procedure, abridged:
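Human HepaRG liver cells receive test chemicals in 0.5% DMSO for 48 h across an eight-point range topping at 100 uM. Expression changes in JUN are scored in both directions against the DMSO vehicle.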

Read-out in assay [12]: Lipase C (LIPC), LIPC (gene 3990)
Description: LTEA_HepaRG_LIPC: Life Technologies and Expression Analysis (LTEA) Assay for Lipase C (LIPC) using HepaRG (AID 2283514). In short, it runs like this: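 Read-out is LIPC transcript level by TaqMan qRT-PCR, normalized to three housekeeping genes, after 48 h chemical treatment of human HepaRG liver cells. Curves span eight concentrations topping at 100 uM; activity in either direction scored relative to 0.5% DMSO.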

Read-out in assay [13]: Lipoprotein lipase (LPL), LPL (gene 4023)
Kind of assay: LTEA_HepaRG_LPL: Life Technologies and Expression Analysis (LTEA) Assay for Lipoprotein lipase (LPL) using HepaRG (AID 2283515). The procedure, abridged:
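Read-out is LPL transcript level by qRT-PCR, normalized to three housekeeping genes and fitted bidirectionally against the DMSO control. Human HepaRG cells received chemicals for 48 h at up to 100 uM.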

Read-out in assay [14]: MicroRNA 122 (MIR122), gene 406906
Kind of assay: LTEA_HepaRG_MIR122: Life Technologies and Expression Analysis (LTEA) Assay for MicroRNA 122 (MIR122) using HepaRG (AID 2283516). Further: the transcript read is the microRNA miR-122. The procedure, abridged: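 HepaRG, 48 h exposure, 8-pt half-log from 100 uM, 0.5% DMSO; TaqMan qRT-PCR; bidirectional fit vs DMSO.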

Read-out in assay [15]: matrix metalloproteinase-10 (MMP10), MMP10 (gene 4319)
Description: LTEA_HepaRG_MMP10: Life Technologies and Expression Analysis (LTEA) Assay for matrix metalloproteinase-10 (MMP10) using HepaRG (AID 2283517). The procedure, abridged: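 Gain or loss of MMP10 mRNA is fitted relative to the 0.5% DMSO vehicle. The human hepatic line HepaRG receives a 48-hour serum-free exposure, in duplicate, with a maximum concentration of 100 uM.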

Read-out in a further assay: MYC, MYC (gene 4609)
Kind of assay: LTEA_HepaRG_MYC: Life Technologies and Expression Analysis (LTEA) Assay for MYC using HepaRG (AID 2283518). The procedure, abridged: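 Expression changes were scored by TaqMan qRT-PCR with ACTB, GAPDH and POLR2A normalization. Cultures in serum-free induction medium received duplicate 8-point concentration series, highest 100 uM, for 48 h; DMSO (0.5%) served as baseline.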

Read-out in assay [16]: matrix metalloproteinase-3 (MMP3), MMP3 (gene 4314)
Description: LTEA_HepaRG_MMP3: Life Technologies and Expression Analysis (LTEA) Assay for matrix metalloproteinase-3 (MMP3) using HepaRG (AID 2283519). The procedure, abridged:
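HepaRG, human; 48 h dosing, 8 conc. (max 100 uM, half-log), duplicate, 0.5% DMSO. Readout: MMP3 transcript by Fluidigm TaqMan qRT-PCR, ACTB/GAPDH/POLR2A-normalised. Gain or loss fitted vs DMSO.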

Read-out in assay [17]: Paternally Expressed 10 (PEG10), PEG10 (gene 23089)
Kind of assay: LTEA_HepaRG_PEG10: Life Technologies and Expression Analysis (LTEA) Assay for Paternally Expressed 10 (PEG10) using HepaRG (AID 2283520).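 On AC50: differentiated HepaRG human liver cells in serum-free induction medium with 0.5% DMSO; PEG10 transcript by qRT-PCR normalised to ACTB GAPDH and POLR2A.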 In short, it runs like this: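 Chemicals tested on HepaRG cells for 48 h, highest concentration 100 uM. PEG10 expression assessed by qRT-PCR relative to DMSO control.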

Active and inactive are the calls of the source. How the source made its calls: active means hit-call score of the fitted dose curve at least 0.9, where 1 is the maximum; inactive means score below 0.9.

Sequence of Hypoxia-inducible factor 1-alpha (Homo sapiens) (Q16665 whole entry, looked up): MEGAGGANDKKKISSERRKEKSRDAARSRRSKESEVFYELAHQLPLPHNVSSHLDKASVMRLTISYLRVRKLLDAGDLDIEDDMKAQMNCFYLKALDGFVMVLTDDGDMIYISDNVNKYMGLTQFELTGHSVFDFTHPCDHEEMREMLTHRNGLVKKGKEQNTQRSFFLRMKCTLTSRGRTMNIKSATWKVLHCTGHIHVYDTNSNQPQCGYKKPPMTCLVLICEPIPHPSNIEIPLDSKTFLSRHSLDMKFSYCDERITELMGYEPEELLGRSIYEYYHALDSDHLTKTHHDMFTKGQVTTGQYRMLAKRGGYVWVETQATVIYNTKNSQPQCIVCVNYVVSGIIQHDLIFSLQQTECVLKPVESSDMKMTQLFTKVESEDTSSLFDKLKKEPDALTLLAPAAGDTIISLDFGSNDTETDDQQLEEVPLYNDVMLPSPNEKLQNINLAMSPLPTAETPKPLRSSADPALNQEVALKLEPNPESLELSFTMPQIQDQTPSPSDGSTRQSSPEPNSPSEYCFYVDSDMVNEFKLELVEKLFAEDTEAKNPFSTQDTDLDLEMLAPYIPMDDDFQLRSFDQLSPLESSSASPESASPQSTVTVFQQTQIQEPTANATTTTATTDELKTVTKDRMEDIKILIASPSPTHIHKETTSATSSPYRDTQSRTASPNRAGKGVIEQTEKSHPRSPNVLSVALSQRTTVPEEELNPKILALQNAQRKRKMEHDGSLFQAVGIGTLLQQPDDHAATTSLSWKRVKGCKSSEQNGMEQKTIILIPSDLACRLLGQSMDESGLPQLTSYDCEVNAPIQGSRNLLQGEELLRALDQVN

For the compound `CCNc1nc(Cl)nc(NCC)n1`, the result (in assay [1]; in assay [2]; in assay [3]; with HGF (gene 3082); in [4]; in assay [5]) was inactive. Besides, the call in assay [6], in assay [7], in [8], in assay [9], in assay [10] and in assay [11] was inactive. Also, the outcome was “inactive” in assay [12]; “inactive” in [13]; “inactive” in [14]; “inactive” in assay [15]; “inactive” with MYC, MYC (gene 4609); “inactive” in [16]. Further, the compound was called inactive in [17].
On to `CCOC(=O)CC(SP(=S)(OC)OC)C(=O)OCC` (configuration not stated), for which the compound was classed as inactive (in [1]; in assay [2]; in [3]; with HGF (gene 3082); in assay [4]; in assay [5]). For the same compound, the outcome in assay [6], in assay [7], in assay [8], in assay [9], in assay [10] and in assay [11] was inactive. Also, the outcome in [12] is “inactive”; in [13], “inactive”; in [14], “inactive”; in assay [15] it was “inactive”; with MYC, MYC (gene 4609), “inactive”; in assay [16], “inactive”. The compound was classed as inactive in assay [17].
In the case of `CCCC1COC(Cn2cncn2)(c2ccc(Cl)cc2Cl)O1` (configuration not stated), the AC50 (as a rule, the concentration at which the activity in the assay is half-maximal) in assay [1] is 90.5 µM (active); in [2] it was 50 µM (active); in assay [3], 36.5 µM (active); with HGF (gene 3082), 50 µM (active); in assay [4], 25.5 µM (active); in [5], 77.1 µM (active). Further, the AC50 in [6] is 34.4 µM (active); in [7] it was 83.2 µM (active); in assay [10] it was 1.12 µM (active); in assay [12], 35.8 µM (active); in assay [13], 27.8 µM (active); in assay [14], 49.5 µM (active). Moreover, the AC50 in assay [15] is 77.8 µM (active); in the assay with MYC, MYC (gene 4609), 35.4 µM (active); in assay [16] it was 89.4 µM (active); in [17], 15 µM (active). Besides, the compound was called inactive in [8], in assay [9] and in [11].
